PubChem BioAssay (NCATS)
Where “and” joins values, the source holds several entries; their conditions need not be identical. Identical values can stand only once. Inconclusive results are not listed. Calls of active or inactive are those of the source. Unless noted, calls follow the shape of the full dose curve.

How the values were obtained:
[1] = AP1 Signaling Pathway (AID 357; active = well fitted curve in either direction with a large enough effect, not every such curve was filed as active;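 also: ME-180 reporter cells stimulated with EGF at its EC50 level; % is scaled to controls: 0 for no effect and ±100 for the full control effect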); settings: ME-180 (cervical carcinoma) AP-1-bla reporter, EGF-induced, beta-lactamase ratio, 5 h; at 7.69 µM (top of the series) unless noted
How it was run: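 First, ME-180 AP-1-bla cells were cultured overnight at 37 °C in low-serum Opti-MEM. Next, titrated compounds with EC50 EGF were incubated 5 hours. Finally, CCF4 was added for 2.5 hours and the 460/530 nm ratio recorded.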

[2] = NFAT Signaling Pathway (AID 444; active = well fitted curve in either direction with a large enough effect, not every such curve was filed as active;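 also: carbachol stimulus at about its EC50 of 1 µM final; % is scaled to controls: 0 for no effect and ±100 for the full control effect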); settings: Jurkat NFAT-bla M1, carbachol, beta-lactamase ratio, 5 h; at 7.69 µM (top of the series) unless noted
How it was run: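 Jurkat cells carrying an NFAT-driven β-lactamase reporter and co-transfected muscarinic M1 receptor were treated with compound plus carbachol (1 uM final, an EC50 level) for 5 h at 37 °C. CCF4 loading followed for 1 h at RT; 460/530 nm ratio gave %activity.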

[3] = biological target: Glucocorticoid receptor (Homo sapiens) (UniProt P04150); assay: GR-EFC Redistribution (AID 451); settings: CHO-K1 GR-EFC translocation, beta-gal luminescence, 2 h; also: potency is read from the fitted curve at half-maximal effect
How it was run: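 CHO-K1 cells stably expressing nuclear-localized β-gal enzyme acceptor and GR fused C-terminally to the enzyme donor fragment; ligand-driven nuclear translocation restores β-gal by complementation. Compounds titrated up to 46 uM final, 2 h at 37 °C; luminescence read.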

[4] = Cell Viability - LYMP1-002 - Assay at 40 hr (AID 994; active = well fitted curve in the direction sought with a large enough effect; an effect the other way counts as inactive or inconclusive;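 also: 0% = DMSO only and full inhibition = 92 µM tetraoctylammonium bromide; nearly all actives have a fitted effect of over 60% in size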); settings: LYMP1-002 lymphoblastoid cell viability; series mostly up to 92.2 µM
How it was run: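 qHTS cytotoxicity; 2500 cells/well, 5 hr 37 C settle, compound 40 hr 37 C. CellTiter-Glo, 30 min RT, luminescence (ATP). Concentration-response, Hill fit → AC50. Pos. ctrl tetraoctylammonium bromide.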

[5] = biological target: Bile acid receptor (Homo sapiens) (UniProt Q96RI1); assay: qHTS assay for small molecule antagonists of farnesoid X receptor signaling (AID 588526); settings: HEK293T FXR-UAS-bla, beta-lactamase ratio, antagonist mode; series mostly up to 76.7 µM; also: % is scaled to controls: 0 for no effect and ±100 for the full control effect
How it was run: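 Concentration-response titrations were fitted to the Hill equation for half-maximal inhibition and maximal response, with data normalised to 50 uM chenodeoxycholic acid and DMSO control wells. Cells: FXR-UAS-bla HEK293T, dialyzed FBS.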

[6] = biological target: Glucocorticoid receptor (Homo sapiens) (UniProt P04150); assay: qHTS assay for small molecule agonists of glucocorticoid receptor signaling (AID 588532; active = well fitted curve in the direction sought with a large enough effect in the signal ratio, with a control signal flat; the % refers to the signal ratio;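 also: 100% = dexamethasone at 0.1 µM and 0% = DMSO only wells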); settings: HeLa MMTV-bla, beta-lactamase ratio, agonist, 18 h; stronger effect = higher value; percent of dexamethasone control, DMSO zero
How it was run: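 Titration series, up to 92 uM, applied to GRE-bla HeLa cells for 18 h at 37 C. Detection by CCF4 FRET substrate after 2 h at RT.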

[7] = biological target: Glucocorticoid receptor (Homo sapiens) (UniProt P04150); assay: qHTS assay for small molecule antagonists of glucocorticoid receptor signaling (AID 588533; active = well fitted inhibition curve with a large enough effect in the signal ratio, with a control signal flat, not every such curve was filed as active; the % refers to the signal ratio;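 also: cells stimulated with 2 nM dexamethasone as agonist; % is scaled to controls: 0 for no effect and ±100 for the full control effect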); settings: HeLa MMTV-bla, GRE beta-lactamase ratio, antagonist mode, 18 h; series mostly up to 76.8 µM
How it was run: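 Antagonist-mode qHTS: compound titrations added to GRE-bla HeLa cells, then dexamethasone 2 nM final; 18 h, 37 C. CCF4 FRET fluorescence normalized to dexamethasone and DMSO; IC50 from Hill fit.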

[8] = biological target: Vitamin D3 receptor (Homo sapiens) (UniProt P11473); assay: qHTS assay for small molecule antagonists of vitamin D receptor signaling (AID 588541); settings: HEK293T VDR-UAS-bla, beta-lactamase ratio, antagonist mode; series mostly up to 76.7 µM
How it was run: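 VDR-UAS-bla HEK293T cells (2000/well, 2% charcoal-stripped FBS) were treated with titrated compounds plus 1-alpha,25-dihydroxyvitamin D3 (50 nM or 3 nM final) for 16 h at 37 C. CCF4 beta-lactamase fluorescence was read; Hill fits gave IC50.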

[9] = biological target: Vitamin D3 receptor (Homo sapiens) (UniProt P11473); assay: qHTS assay for small molecule agonists of vitamin D receptor signaling (AID 588543); settings: HEK293T VDR-UAS-bla, beta-lactamase ratio, 16 h; series mostly up to 76.8 µM;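 also: 0% = DMSO basal and 100% = reference agonist control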
How it was run: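 qHTS in agonist mode: compound titrations stimulate a VDR-driven β-lactamase reporter in HEK293T cells over 16 h at 37 °C. Response normalized to 50 nM 1α,25-dihydroxyvitamin D3 = 100%, DMSO = 0%; Hill fitting gives EC50 and maximal response.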

[10] = qHTS assay for small molecule agonists of the antioxidant response element (ARE) signaling pathway (AID 651741; active = well fitted activation curve with a large enough effect in the signal ratio; the % refers to the signal ratio; also: % of control where 0% means no effect); settings: HepG2 ARE-bla reporter, beta-lactamase FRET ratio, 16 h; series mostly up to 96 µM
How it was run: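 Beta-lactamase reporter expression driven by the antioxidant response element in HepG2 cells was detected by fluorescence with LiveBLAzer B/G FRET substrate (2 h, room temperature) following 16 h compound treatment at 37 C.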

[11] = qHTS assay for small molecule activators of the nuclear factor-kappa B (NF-kB) signaling pathway (AID 651749; active = well fitted activation curve with a large enough effect in the signal ratio; the % refers to the signal ratio; also: % of control where 0% means no effect); settings: NF-kB-bla ME-180 cells, beta-lactamase FRET ratio, 16 h; stronger effect = higher value
How it was run: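 Beta-lactamase reporter expression, controlled by NF-kB response elements in ME-180 cells, was quantified fluorometrically via FRET disruption; cells at 2,000/well had been incubated with 23 nL test compound for 16 hr.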

[12] = qHTS assay to identify small molecules that stimulate interleukin-8 (IL-8) secretion (AID 651758; active = well fitted activation curve with a large enough effect in the signal ratio; the % refers to the signal ratio; also: 0% is about no effect); settings: HTRF ratio (665/615); series mostly up to 92.2 µM
How it was run: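 Quantitative HTS in THP-1 monocytic cells at 2000 cells per well, with 16 hrs compound incubation at 37 C. IL-8 in the medium was then quantified by HTRF immunoassay, read after 1-3 hrs at room temperature.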

[13] = biological target: Nuclear receptor ROR-gamma (Homo sapiens) (UniProt P51449); assay: qHTS assay for small molecule antagonists of the retinoid-related orphan receptor gamma (ROR-gamma) signaling pathway (AID 651802; active = well fitted curve in the direction sought with a large enough effect; an effect the other way counts as inactive or inconclusive;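 also: CHO cells with doxycycline-induced ROR-gamma expression; luciferase reporter luminescence driven by ROR response element; % is scaled to controls: 0 for no effect and ±100 for the full control effect; nearly all actives have a fitted effect of over 60% in size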); settings: ROR-gamma antagonist cell reporter assay; series mostly up to 92.2 µM
How it was run: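 Luciferase read-out: ONE-Glo luminescence after 30 min at room temperature, following 16hr doxycycline induction at 37C, 5% CO2 of CHO cells with TET-inducible ROR and RORE-LUC reporter; decreased luminescence = reduced reporter activity.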

[14] = Cell Viability - SK-N-SH (AID 435); settings: SK-N-SH neuroblastoma cell viability qHTS;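 also: potency is read from the fitted curve at half-maximal effect; compound exposure lasted 40 h at 37 °C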
How it was run: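 Cells seeded at 1500 per well and incubated 5 hr at 37 °C. Compound added, then 40 hr at 37 °C. CellTiter-Glo added, 20 min at room temperature, luminescence read.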

[15] = qHTS assay for small molecule agonists of the antioxidant response element (ARE) signaling pathway measured by Nrf2-dependant transcriptional activity - cell viability counter screen (AID 720653; active = well fitted curve in the direction sought with a large enough effect in the repeat runs; an effect the other way counts as inactive or inconclusive; also: % is scaled to controls: 0 for no effect and ±100 for the full control effect); settings: ARE-bla HepG2 viability, CellTiter-Glo ATP luminescence, 16 h; max response: stronger effect = lower value
How it was run: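 ARE-bla HepG2 cells (2,000/well) rested 5 hrs at 37C/5% CO2, then exposed to compounds in DMSO for 16 hrs. Viability was read in the same wells as intracellular ATP by luminescence, 30 min at room temperature after reagent addition.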

[16] = qHTS assay for small molecule activators of the human pregnane X receptor (PXR) signaling pathway (AID 720659; call rule not given here; also: 0% is about no effect); settings: DPX-2 HepG2 CYP3A4-luciferase, 24 h; series mostly up to 92.3 µM
[17] = biological target: Glucocorticoid receptor (Homo sapiens) (UniProt P04150); assay: GR-GFP Redistribution (AID 450;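 active = compounds whose dose series gives a full or clear partial fitted curve of increased nuclear translocation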; also: potency is read from the fitted curve at half-maximal effect); settings: U2OS GR-GFP nuclear translocation, laser cytometry, 2 h
[18] = qHTS assay for small molecule antagonists of peroxisome proliferator-activated receptor delta signaling (AID 588535; active = well fitted inhibition curve with a large enough effect in the signal ratio, with a control signal flat, not every such curve was filed as active; the % refers to the signal ratio;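 as to max response: cells co-treated with a PPAR-delta agonist as stimulator during compound exposure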); settings: HEK293T PPARd-UAS-bla, beta-lactamase FRET ratio, 18 h; 460 nm channel
How it was run: (§1)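 Compounds tested in titration on PPAR-delta-UAS-bla HEK293T cells grown in charcoal/dextran-stripped serum (2%); beta-lactamase activity read via CCF4 emission at 460 and 530 nm.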

[19] = biological target: Peroxisome proliferator-activated receptor delta (Homo sapiens) (UniProt Q03181); assay: as above; settings: HEK293T PPARd-UAS-bla, beta-lactamase FRET ratio, 18 h; series mostly up to 76.7 µM
How it was run: as §1

Chain of Vitamin D3 receptor (Homo sapiens) (P11473 whole entry, looked up): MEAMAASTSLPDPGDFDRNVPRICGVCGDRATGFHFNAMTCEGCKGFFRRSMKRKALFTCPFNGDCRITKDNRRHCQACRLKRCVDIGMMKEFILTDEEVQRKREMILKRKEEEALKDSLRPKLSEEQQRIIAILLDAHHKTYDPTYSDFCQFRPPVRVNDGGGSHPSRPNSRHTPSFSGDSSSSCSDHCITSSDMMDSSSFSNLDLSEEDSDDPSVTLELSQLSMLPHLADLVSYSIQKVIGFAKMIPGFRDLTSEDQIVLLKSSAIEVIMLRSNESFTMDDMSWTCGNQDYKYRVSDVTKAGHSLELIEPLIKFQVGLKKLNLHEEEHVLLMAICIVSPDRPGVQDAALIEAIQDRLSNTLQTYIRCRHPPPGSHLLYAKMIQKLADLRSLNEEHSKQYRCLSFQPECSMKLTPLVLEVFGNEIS
Chain of Bile acid receptor (Homo sapiens) (Q96RI1 whole entry, looked up): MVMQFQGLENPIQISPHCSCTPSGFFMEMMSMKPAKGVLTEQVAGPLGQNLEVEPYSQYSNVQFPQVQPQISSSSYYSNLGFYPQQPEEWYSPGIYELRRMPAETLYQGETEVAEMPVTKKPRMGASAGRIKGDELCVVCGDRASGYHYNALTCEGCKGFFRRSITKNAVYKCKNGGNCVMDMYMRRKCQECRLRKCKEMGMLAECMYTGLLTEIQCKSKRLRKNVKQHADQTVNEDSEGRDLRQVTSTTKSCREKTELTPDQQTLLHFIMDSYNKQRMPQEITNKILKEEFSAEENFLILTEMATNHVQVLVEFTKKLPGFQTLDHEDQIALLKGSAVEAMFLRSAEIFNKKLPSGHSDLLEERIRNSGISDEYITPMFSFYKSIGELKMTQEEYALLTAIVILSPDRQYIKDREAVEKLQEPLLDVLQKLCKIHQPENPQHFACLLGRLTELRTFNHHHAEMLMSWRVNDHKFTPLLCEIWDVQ
Chain of Glucocorticoid receptor (Homo sapiens) (P04150 whole entry, looked up, the tested form may be a part): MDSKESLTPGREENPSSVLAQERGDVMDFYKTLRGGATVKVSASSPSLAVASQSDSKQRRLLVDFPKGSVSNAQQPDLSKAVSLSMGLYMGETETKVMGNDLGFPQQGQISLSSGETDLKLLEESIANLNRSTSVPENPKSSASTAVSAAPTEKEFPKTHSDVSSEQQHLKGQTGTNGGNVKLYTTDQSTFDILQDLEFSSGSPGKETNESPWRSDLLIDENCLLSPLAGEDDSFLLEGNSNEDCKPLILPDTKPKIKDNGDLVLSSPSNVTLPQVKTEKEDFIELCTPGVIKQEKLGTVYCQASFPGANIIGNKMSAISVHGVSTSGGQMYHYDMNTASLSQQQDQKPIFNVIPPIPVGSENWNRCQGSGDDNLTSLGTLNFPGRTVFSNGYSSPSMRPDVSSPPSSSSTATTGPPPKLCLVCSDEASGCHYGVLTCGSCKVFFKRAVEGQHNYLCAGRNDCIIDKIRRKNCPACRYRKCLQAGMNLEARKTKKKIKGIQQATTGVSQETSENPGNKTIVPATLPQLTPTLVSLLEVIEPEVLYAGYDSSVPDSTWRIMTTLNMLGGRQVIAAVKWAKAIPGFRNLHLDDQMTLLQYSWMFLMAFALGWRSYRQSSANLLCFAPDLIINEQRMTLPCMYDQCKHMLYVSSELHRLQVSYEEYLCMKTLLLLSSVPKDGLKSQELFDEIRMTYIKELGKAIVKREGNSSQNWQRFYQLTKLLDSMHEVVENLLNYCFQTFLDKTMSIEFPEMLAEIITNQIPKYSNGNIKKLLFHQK
Chain of Peroxisome proliferator-activated receptor delta (Homo sapiens) (Q03181 whole entry, looked up): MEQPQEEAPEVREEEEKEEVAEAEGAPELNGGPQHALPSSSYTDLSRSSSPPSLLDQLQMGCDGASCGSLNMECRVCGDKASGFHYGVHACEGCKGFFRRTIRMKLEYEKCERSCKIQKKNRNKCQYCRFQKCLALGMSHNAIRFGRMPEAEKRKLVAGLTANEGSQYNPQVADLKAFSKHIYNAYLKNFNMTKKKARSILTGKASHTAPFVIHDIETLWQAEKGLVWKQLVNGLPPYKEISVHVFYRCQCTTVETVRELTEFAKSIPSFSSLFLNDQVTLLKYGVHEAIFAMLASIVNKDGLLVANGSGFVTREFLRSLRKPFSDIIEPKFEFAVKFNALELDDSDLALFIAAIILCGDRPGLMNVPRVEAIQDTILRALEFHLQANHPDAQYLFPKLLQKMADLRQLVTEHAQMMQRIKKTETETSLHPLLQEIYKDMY
Chain of Nuclear receptor ROR-gamma (Homo sapiens) (P51449 whole entry, looked up): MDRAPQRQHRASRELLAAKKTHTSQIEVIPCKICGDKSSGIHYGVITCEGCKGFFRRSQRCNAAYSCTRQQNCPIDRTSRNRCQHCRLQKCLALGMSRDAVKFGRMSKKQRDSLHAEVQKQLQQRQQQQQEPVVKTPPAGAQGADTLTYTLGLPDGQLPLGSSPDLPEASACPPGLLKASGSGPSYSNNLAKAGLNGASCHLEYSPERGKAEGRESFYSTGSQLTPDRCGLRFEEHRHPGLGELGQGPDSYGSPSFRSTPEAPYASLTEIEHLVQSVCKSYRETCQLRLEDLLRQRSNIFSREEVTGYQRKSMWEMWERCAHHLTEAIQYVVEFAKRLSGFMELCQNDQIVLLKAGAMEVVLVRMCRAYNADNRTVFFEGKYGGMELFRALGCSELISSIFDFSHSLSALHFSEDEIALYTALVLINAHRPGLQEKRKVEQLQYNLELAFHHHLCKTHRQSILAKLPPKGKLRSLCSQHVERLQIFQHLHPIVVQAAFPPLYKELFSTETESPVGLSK

COc1ccccc1-c1nc(NC2CC2)c2ccccc2n1
inactive: activity change, negative = inhibition [1] -2.64% | activity change, negative = inhibition [2] -13.9% | Potency [3] > 46 µM

c1ccccc1
inactive: Potency [4] | outcome [5] | activation [6] -2.25% [middle of 4 runs] | Potency [7] | outcome [8] | outcome [9] | Potency [10] | activation [11] -0.601% [middle of 4 runs] | Potency [12] | Potency [13]

CCC(O)OC(O)CC (centres undefined)
inactive: Potency [14] > 92 µM | activation [6] 1.96% and -2.19% and -0.591% | Potency [7] | outcome [8] | outcome [9] | activation [11] 0.14% [middle of 4 runs] | Potency [12] | max response [15] 1.91% [middle of 4 runs] | outcome [16]

Nc1ccc(S(=O)(=O)O)cc1
inactive: Potency [14] > 92 µM | outcome [5] | outcome [8] | outcome [9] | Potency [10] | activation [11] -0.239% and 0.0399% | max response [15] 0.96% and 3.16%

Clc1ccccc1-c1ccc2ncnc(NCCN3CCOCC3)c2c1
inactive: activity change, negative = inhibition [2] 13.8% | Potency [17] > 46 µM | Potency [3] > 46 µM

Clc1cc(Cl)c(Cl)cc1Cl
inactive: Potency [14] > 92 µM | activation [6] 3.81% and -2.02% | Potency [7] | Potency [19] | Potency [10] | activation [11] 0.515% and -2% | Potency [13] | outcome [16]
10.3% and -6.5%: max response [18]

CC1(C)CC(N=C=O)CC(C)(CN=C=O)C1 (centres undefined)
inactive: Potency [4] | outcome [5] | outcome [8] | outcome [9] | Potency [10] | activation [11] -0.293% and -0.0815% | Potency [13] | max response [15] 6.59% and -15.1% | outcome [16]

CC(=O)OC/C=C(\C)CCC=C(C)C
inactive: Potency [4] | activation [6] 3.31% and -2.94% | Potency [7] | Potency [19] | Potency [13] | outcome [16]
-10.2% and 0.451%: max response [18]

CN(C)C=O
inactive: Potency [4] | outcome [5] | Potency [10] | activation [11] 0.506% and -0.104% and -1.7% | Potency [12] | Potency [13] | outcome [16]
